ELG1 DNA repair: qHTS screen for small molecules that inhibit ELG1-dependent DNA repair in human embryonic kidney (HEK293T) cells expressing luciferase-tagged ELG1. actives 2.3% (n = 330,000). Potency, µM (doses to about 46.1 µM), hits mostly inhibitors. HEK293T ELG1-luciferase reporter, luminescence, 16 h; DNA damage induced by 5-fluorouridine. AID 504467, 2011; further: nearly all actives have a fitted effect of over 55% in size
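DMSO vehicle served as the neutral condition. Each well held 2,000 cells given 5-fluorouridine plus compound; after 16 hr at 37 °C/5% CO2, ONE-Glo was added and luciferase measured 30 min later.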
DT40 TDP1 no CPT: qHTS for Inhibitors of human tyrosyl-DNA phosphodiesterase 1 (TDP1): qHTS in cells in absence of CPT; DT40 Tdp1-/- hTDP1 cells, no CPT, ATP luminescence, 48 h; Potency, µM (series often up to 46.2 µM), hits mostly inhibitors; AID 686978, 2013; actives 15% (n = 420,000); further: nearly all actives have a fitted effect of over 55% in size
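Camptothecin absent (DMSO only). Human TDP1-complemented DT40 knockout cells, 400 cells/well, 37 °C for minimum 48 hr; ATP measured via CellTiter-Glo, 30 min dark incubation, luminescence.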
Gal4-VP16 FLuc: VP16 counterscreen qHTS for inhibitors of ROR gamma transcriptional activity; actives 3.5% (n = 310,000); Drosophila S2 Gal4-VP16 UAS-luciferase, luminescence, 20 h; Potency, µM (highest dose often 53.6 µM), usual class: inhibitors; AID 2546, 2010;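 further: Gal4-VP16 expression switched on by copper sulfate through the metallothionein promoter; nearly all actives have a fitted effect of over 50% in size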
TDP1 cell CPT: qHTS for Inhibitors of human tyrosyl-DNA phosphodiesterase 1 (TDP1): qHTS in cells in presence of CPT; chicken DT40 Tdp1-/-;hTDP1 cells + 20 nM CPT, ATP luminescence, 48 h; Potency, µM (doses to about 46.2 µM), actives largely listed as inhibitors; actives 12% (n = 420,000); further: nearly all actives have a fitted effect of over 55% in size
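Cell growth measured by CellTiter-Glo luminescence after a minimum 48 h, 37 C compound exposure with 20 nM CPT in Tdp1-knockout DT40 cells stably expressing hTDP1, seeded 400/well; qHTS titration format.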
RORgamma inh: qHTS for inhibitors of ROR gamma transcriptional activity; Nuclear receptor ROR-gamma (Mus musculus), P51450; Drosophila S2 Gal4-RORgamma UAS-luciferase reporter, 20 h; Potency, µM (top dose mostly 53.6 µM), actives largely listed as inhibitors; actives 5.4% (n = 310,000); further: nearly all actives have a fitted effect of over 60% in size
Target sequence (P51450 whole entry, looked up, the tested form may be a part): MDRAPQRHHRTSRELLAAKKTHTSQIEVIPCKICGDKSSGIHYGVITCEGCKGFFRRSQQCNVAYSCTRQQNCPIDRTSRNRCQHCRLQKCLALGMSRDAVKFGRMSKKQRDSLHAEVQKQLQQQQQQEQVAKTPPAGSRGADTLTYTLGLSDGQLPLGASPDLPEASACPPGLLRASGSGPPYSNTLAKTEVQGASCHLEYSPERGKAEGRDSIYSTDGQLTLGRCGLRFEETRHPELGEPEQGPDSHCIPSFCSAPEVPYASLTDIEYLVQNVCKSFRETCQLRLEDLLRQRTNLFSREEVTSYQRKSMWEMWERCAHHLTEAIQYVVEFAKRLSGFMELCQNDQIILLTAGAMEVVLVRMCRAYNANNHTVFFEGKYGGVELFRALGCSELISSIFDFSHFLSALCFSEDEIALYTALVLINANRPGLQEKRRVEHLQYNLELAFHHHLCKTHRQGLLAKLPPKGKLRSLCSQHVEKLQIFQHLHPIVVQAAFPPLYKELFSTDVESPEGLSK
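Luminescence from a UAS-regulated Photinus luciferase reporter in stably transfected Drosophila Schneider cells is measured; decreased signal marks ROR gamma inhibition. Fusion expression is induced by 700 uM copper sulfate for 20 hr.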
12-LOX inh: Primary qHTS assay for inhibitors of human arachidonate 12S-lipoxygenase (ALOX12): Round 2; Polyunsaturated fatty acid lipoxygenase ALOX12 (Homo sapiens), P18054; purified 12hLO, xylenol orange hydroperoxide absorbance; Potency, µM (doses to about 108 µM), actives largely listed as inhibitors; actives 1.1% (n = 580,000); AID 1671190, 2021
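Hydroperoxide product was detected by ferrous iron/xylenol orange as the 573 to 405 nm absorbance ratio. Arachidonic acid at 40 uM (final) was turned over for 30 min at room temperature by 150 nM human 12hLO, pH 7.0 Hepes buffer, after 15 min compound preincubation.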
Hits are given with their value; 0 = inactive; ? = inconclusive; - = no result shown; [ ] = another dose, or the depositor's remark. The list is not random: actives were taken first. Their share in the collection is about 15%. The call rests on the fitted dose curve; in most records, active means well fitted curve in the direction sought with a large enough effect; inconclusive means small, poorly fitted or top-dose-only effect, or another doubt; inactive means no such curve, though single readings can be large; an effect the other way counts as inactive or inconclusive.

SMILES	ELG1 DNA repair	DT40 TDP1 no CPT	Gal4-VP16 FLuc	TDP1 cell CPT	RORgamma inh	12-LOX inh
O=C(CCSC1CCc2ccccc2NC1=O)Nc1ccc(CCO)cc1 (centres undefined)	-	-	-	-	-	0
CC(C)(C)C(=O)Nc1ccc(N=Nc2ccccc2)cc1	0	0	0	0	0	0
Cc1ccc(-n2ncc(C(=O)NCc3ccccn3)c2C2CCN(C(=O)OC(C)(C)C)CC2)c(C)c1	-	21µM	-	?	-	0
CSc1ccc(CN2C(=O)C(F)(F)Oc3c(C(C)=O)cccc32)cc1	-	16.4µM	-	18.4µM	-	-
CCC(=O)Nc1ccc2c(c1)C(=O)N(C1CCCCC1)C2=O	0	?	0	?	?	0
O=C1c2ccccc2NC(c2ccc(-c3ccc(C(F)(F)F)cc3)o2)N1O (centres undefined)	0	-	-	-	-	28.2µM
Cn1nnnc1SCC(=O)NC(=O)Cc1ccccc1	0	6.5µM	0	12µM	0	0
CC(C)CC(COCc1ccc(Cl)cc1)N1CCN(C(=O)c2ccc(Cl)cc2Cl)CCC1=O (centres undefined)	23.1µM	?	?	23.1µM	?	0
O=C(Oc1ccccc1/C=C\C(=O)c1cc2ccccc2o1)c1cccc(F)c1	?	21µM	?	5.2µM	?	0
CCOP(=O)(OCC)C(NC(=O)Nc1c(C)cc(C)cc1C)c1ccccc1 (centres undefined)	0	0	0	0	0	0
COc1cc(OC)c(OC)cc1CN1CCN(c2ccc(F)cc2)CC1	0	?	0	?	0	0
COc1cc(OC)c(-c2nnc(-c3ccc(OC)c(OC)c3OC)o2)cc1OC	?	13µM	0	14µM	0	0
Cc1cccc([N+](=O)[O-])c1NC(=O)CN(Cc1ccccc1)Cc1ccccc1	0	21µM	0	26µM	0	0
Clc1cccc[n+]1CCc1ccccc1	-	0	-	0	-	-
c1ccc2c(c1)OCC(CNc1ncnc3sccc13)O2 (centres undefined)	?	0.651µM	0.501µM	1.16µM	?	0
CCCSc1nnc(Sc2nnnn2-c2ccccc2)s1	0	2.91µM	0	4.61µM	1.58µM	0
CCCCCc1cc(=O)oc2c(C(CCN3CCCC(C)C3)c3ccc4c(c3)OCO4)c(OC)cc(OC)c12 (centres undefined)	?	?	0	?	0	?
Cc1nc(SCC(=O)N(C)Cc2ccco2)c2c(C)c(C)sc2n1	?	?	0	16µM	0	0
O=c1c(-c2ccccc2)nnc2sc(-c3ccc(Cl)cc3)nn12	-	-	-	-	-	0
COc1ccc(Cl)cc1C(=O)N1CCC2(CC1)NC(=O)N(c1ccccc1)N2	-	-	-	-	-	1.8µM
ClCCN1C2=NCCCN2c2ccccc21	0	0	0	0	0	0
CN1CCN(c2ccc(Cl)cc2NC(=O)c2cc(=O)[nH]c3ccccc23)CC1	0	?	-	?	-	0
O=C(Nc1ccc(N2CCCC2)c(S(=O)(=O)Nc2cccc(C(F)(F)F)c2)c1)c1cccs1	?	14.6µM	0	?	0[10 µM]	0
CC1CCN(C(=O)C2CCN(c3nc4ccccc4nc3OC(C)C)CC2)CC1	-	-	-	-	-	0
